Source: the supplement of paper PMC8728848
The full list was thinned out, with the strongest signals kept by preference.

Key:
Experiment in all cases: glycan array binding signal (z-score within array); higher = stronger binding
Settings in all cases: glycan notation: IUPAC condensed, linker removed
[1] = biological target: Fuc(a1-2)Gal(b1-4)GlcNAc(b1-2)Man(a1-3)[Fuc(a1-2)Gal(b1-4)GlcNAc(b1-2)Man(a1-6)]Man(b1-4)GlcNAc(b1-4)GlcNAc
Procedure, shortened: (§1)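 Glycan array data were curated from 3228 arrays in the Consortium for Functional Glycomics database and kept only where the protein sequence was available. Glycan names were converted to IUPAC-condensed notation, and columns mapping to the same glycan were averaged. The binding signal is a within-array Z-score, averaged across arrays of the same protein sequence at different concentrations or buffers and across linkers. Negative Z-scores can be read as non-binding.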

[2] = biological target: Fuc(a1-2)Gal(b1-4)GlcNAc(b1-2)[Fuc(a1-2)Gal(b1-4)GlcNAc(b1-4)]Man(a1-3)[Fuc(a1-2)Gal(b1-4)GlcNAc(b1-2)Man(a1-6)]Man(b1-4)GlcNAc(b1-4)GlcNAc
Procedure, shortened: as §1

[3] = biological target: Fuc(a1-2)Gal(b1-4)GlcNAc(b1-3)Gal(b1-4)GlcNAc(b1-2)Man(a1-3)[Fuc(a1-2)Gal(b1-4)GlcNAc(b1-3)Gal(b1-4)GlcNAc(b1-2)Man(a1-6)]Man(b1-4)GlcNAc(b1-4)GlcNAc
Procedure, shortened: as §1

[4] = biological target: Fuc(a1-2)Gal(b1-4)[Fuc(a1-3)]GlcNAc(b1-3)Gal(b1-4)[Fuc(a1-3)]GlcNAc(b1-3)Gal(b1-4)[Fuc(a1-3)]GlcNAc
Procedure, shortened: as §1

[5] = biological target: Fuc(a1-2)Gal6S(b1-3)GlcNAc6S
Procedure, shortened: as §1

[6] = biological target: Fuc(a1-2)[GalNAc(a1-3)]Gal(b1-4)GlcNAc(b1-3)Gal(b1-4)GlcNAc
Procedure, shortened: as §1

[7] = biological target: Fuc(a1-2)[GalNAc(a1-3)]Gal(b1-4)GlcNAc(b1-3)GalNAc
Procedure, shortened: as §1

[8] = biological target: Fuc(a1-2)[GalNAc(a1-3)]Gal(b1-4)[Fuc(a1-3)]GlcNAc
Procedure, shortened: as §1

[9] = biological target: Fuc(a1-3)[GalNAc(b1-4)]GlcNAc
Procedure, shortened: as §1

[10] = biological target: Gal(a1-3)Gal(b1-4)GlcNAc(b1-2)Man(a1-3)[Gal(a1-3)Gal(b1-4)GlcNAc(b1-2)Man(a1-6)]Man(b1-4)GlcNAc(b1-4)GlcNAc
Procedure, shortened: as §1

[11] = biological target: Gal(a1-3)GalNAc
Procedure, shortened: as §1

[12] = biological target: Gal(a1-4)Gal(b1-4)GlcNAc(b1-2)Man(a1-3)[Gal(a1-4)Gal(b1-4)GlcNAc(b1-2)Man(a1-6)]Man(b1-4)GlcNAc(b1-4)GlcNAc
Procedure, shortened: as §1

[13] = biological target: Gal(b1-3)GalNAc(a1-3)[Fuc(a1-2)]Gal(b1-4)GlcNAc
Procedure, shortened: as §1

[14] = biological target: Gal(b1-3)GlcNAc(a1-3)Gal(b1-4)GlcNAc
Procedure, shortened: as §1

[15] = biological target: Gal(b1-3)GlcNAc(b1-2)Man(a1-3)[Gal(b1-3)GlcNAc(b1-2)Man(a1-6)]Man(b1-4)GlcNAc(b1-4)GlcNAc
Procedure, shortened: as §1

[16] = biological target: Gal(b1-4)GlcNAc(a1-6)Gal(b1-4)GlcNAc
Procedure, shortened: as §1

[17] = biological target: Gal(b1-4)GlcNAc(b1-2)Man(a1-3)[Gal(b1-4)GlcNAc(b1-2)Man(a1-6)]Man(b1-4)GlcNAc(b1-4)GlcNAc
Procedure, shortened: as §1

[18] = biological target: Gal(b1-4)GlcNAc(b1-2)[Gal(b1-4)GlcNAc(b1-6)]Man(a1-6)[Gal(b1-4)GlcNAc(b1-2)Man(a1-3)]Man(b1-4)GlcNAc(b1-4)[Fuc(a1-6)]GlcNAc
Procedure, shortened: as §1

[19] = biological target: Gal(b1-4)GlcNAc(b1-3)Gal(b1-4)GlcNAc
Procedure, shortened: as §1

[20] = biological target: Gal(b1-4)GlcNAc(b1-3)Gal(b1-4)GlcNAc(b1-2)[Gal(b1-4)GlcNAc(b1-3)Gal(b1-4)GlcNAc(b1-6)]Man(a1-6)[Gal(b1-4)GlcNAc(b1-3)Gal(b1-4)GlcNAc(b1-2)Man(a1-3)]Man(b1-4)GlcNAc(b1-4)GlcNAc
Procedure, shortened: as §1

[21] = biological target: Gal(b1-4)GlcNAc(b1-3)Gal(b1-4)GlcNAc(b1-3)Gal(b1-4)GlcNAc
Procedure, shortened: as §1

[22] = biological target: Gal(b1-4)GlcNAc(b1-3)Gal(b1-4)GlcNAc(b1-3)GalNAc
Procedure, shortened: as §1

[23] = biological target: Gal(b1-4)GlcNAc(b1-3)Gal(b1-4)GlcNAc(b1-3)[Gal(b1-4)GlcNAc(b1-3)Gal(b1-4)GlcNAc(b1-6)]GalNAc
Procedure, shortened: as §1

[24] = biological target: Gal3S(b1-3)[Fuc(a1-4)]GlcNAc
Procedure, shortened: as §1

[25] = biological target: Gal3S(b1-4)[Fuc(a1-3)]Glc6S
Procedure, shortened: as §1

[26] = biological target: Gal6S(b1-3)GlcNAc
Procedure, shortened: as §1

[27] = biological target: GalNAc(b1-4)GlcNAc(b1-2)Man(a1-3)[GalNAc(b1-4)GlcNAc(b1-2)Man(a1-6)]Man(b1-4)GlcNAc(b1-4)GlcNAc
Procedure, shortened: as §1

[28] = biological target: GlcNAc(a1-4)Gal(b1-4)GlcNAc(b1-3)Gal(b1-4)GlcNAc
Procedure, shortened: as §1

[29] = biological target: GlcNAc(b1-2)Man(a1-3)[GlcNAc(b1-2)Man(a1-6)]Man(b1-4)GlcNAc(b1-4)GlcNAc
Procedure, shortened: as §1

[30] = biological target: GlcNAc(b1-2)[GlcNAc(b1-6)]Man(a1-6)[GlcNAc(b1-2)Man(a1-3)]Man(b1-4)GlcNAc(b1-4)GlcNAc
Procedure, shortened: as §1

[31] = biological target: GlcNAc(b1-2)[GlcNAc(b1-6)]Man(a1-6)[GlcNAc(b1-2)Man(a1-3)]Man(b1-4)GlcNAc(b1-4)[Fuc(a1-6)]GlcNAc
Procedure, shortened: as §1

[32] = biological target: GlcNAc(b1-3)Gal(b1-4)GlcNAc(b1-2)Man(a1-3)[GlcNAc(b1-3)Gal(b1-4)GlcNAc(b1-2)Man(a1-6)]Man(b1-4)GlcNAc(b1-4)[Fuc(a1-6)]GlcNAc
Procedure, shortened: as §1

[33] = biological target: GlcNAc(b1-3)Gal(b1-4)GlcNAc(b1-3)Gal(b1-4)GlcNAc(b1-3)Gal(b1-4)GlcNAc(b1-3)Gal(b1-4)GlcNAc(b1-2)Man(a1-3)[GlcNAc(b1-3)Gal(b1-4)GlcNAc(b1-3)Gal(b1-4)GlcNAc(b1-3)Gal(b1-4)GlcNAc(b1-3)Gal(b1-4)GlcNAc(b1-2)Man(a1-6)]Man(b1-4)GlcNAc(b1-4)[Fuc(a1-6)]GlcNAc
Procedure, shortened: as §1

[34] = biological target: GlcNAc(b1-3)Gal(b1-4)GlcNAc(b1-3)[GlcNAc(b1-3)Gal(b1-4)GlcNAc(b1-3)]GalNAc
Procedure, shortened: as §1

[35] = biological target: GlcNAc(b1-6)GalNAc
Procedure, shortened: as §1

[36] = biological target: Man(a1-2)Man(a1-3)[Man(a1-2)Man(a1-6)]Man
Procedure, shortened: as §1

[37] = biological target: Man(a1-3)[Man(a1-6)]Man(b1-4)GlcNAc(b1-4)GlcNAc
Procedure, shortened: as §1

[38] = biological target: Neu5Ac(a2-3)Gal(b1-3)GlcNAc(b1-2)Man(a1-3)[Neu5Ac(a2-3)Gal(b1-3)GlcNAc(b1-2)Man(a1-6)]Man(b1-4)GlcNAc(b1-4)GlcNAc
Procedure, shortened: as §1

[39] = biological target: Neu5Ac(a2-3)Gal(b1-3)[GlcNAc(b1-6)]GalNAc
Procedure, shortened: as §1

[40] = biological target: Neu5Ac(a2-3)Gal(b1-4)[Fuc(a1-3)]GlcNAc(b1-6)[Neu5Ac(a2-3)Gal(b1-3)]GalNAc
Procedure, shortened: as §1

[41] = biological target: Neu5Ac(a2-3)[Neu5Ac(a2-6)]GalNAc
Procedure, shortened: as §1

[42] = biological target: Neu5Ac(a2-6)Gal(b1-4)GlcNAc(b1-2)Man(a1-3)Man(b1-4)GlcNAc(b1-4)GlcNAc
Procedure, shortened: as §1

[43] = biological target: Neu5Ac(a2-6)Gal(b1-4)GlcNAc(b1-2)Man(a1-3)[Man(a1-6)]Man(b1-4)GlcNAc(b1-4)GlcNAc
Procedure, shortened: as §1

[44] = biological target: Neu5Ac(a2-6)Gal(b1-4)GlcNAc(b1-2)Man(a1-3)[Neu5Ac(a2-3)Gal(b1-4)GlcNAc(b1-2)Man(a1-6)]Man(b1-4)GlcNAc(b1-4)GlcNAc
Procedure, shortened: as §1

[45] = biological target: Neu5Ac(a2-6)Gal(b1-4)GlcNAc(b1-2)Man(a1-3)[Neu5Ac(a2-6)Gal(b1-4)GlcNAc(b1-2)Man(a1-6)]Man(b1-4)GlcNAc(b1-4)[Fuc(a1-6)]GlcNAc
Procedure, shortened: as §1

[46] = biological target: Neu5Ac(a2-6)Gal(b1-4)GlcNAc(b1-2)Man(a1-6)[Gal(b1-4)GlcNAc(b1-2)Man(a1-3)]Man(b1-4)GlcNAc(b1-4)GlcNAc
Procedure, shortened: as §1

[47] = biological target: Neu5Ac(a2-6)Gal(b1-4)GlcNAc(b1-2)[Neu5Ac(a2-6)Gal(b1-4)GlcNAc(b1-4)]Man(a1-3)[GlcNAc(b1-4)][Neu5Ac(a2-6)Gal(b1-4)GlcNAc(b1-2)[Neu5Ac(a2-6)Gal(b1-4)GlcNAc(b1-6)]Man(a1-6)]Man(b1-4)GlcNAc(b1-4)GlcNAc
Procedure, shortened: as §1

[48] = biological target: Neu5Ac(a2-6)Gal(b1-4)GlcNAc(b1-6)[Gal(b1-3)GlcNAc(b1-3)]Gal(b1-4)Glc
Procedure, shortened: as §1

B1: RBMC2 (Vibrio cholerae) (protein)
chain: KISVRSGFAIDAIGASASTLVGGTGGNLNAAVNVKDIKAIDLTWGKYYWGGYHLLALDFRMSNGSVISMGSKNYAYSKQTERFTVPAGSRIKGIKAWTAGWLLDGVQFELA
In the case of B1, the “glycan array binding signal (z-score)” value [1] is reported as 1.19, the “glycan array binding signal (z-score)” value [2] is reported as 0.016 and the “glycan array binding signal (z-score)” value [3] is reported as 3.69. The “glycan array binding signal (z-score)” value [4] was -0.273, the “glycan array binding signal (z-score)” value [5] was -0.121 and the “glycan array binding signal (z-score)” value [6] was -0.171. The “glycan array binding signal (z-score)” value [7] was -0.327, the “glycan array binding signal (z-score)” value [8] was -0.4 and the “glycan array binding signal (z-score)” value [9] was -0.311. For the same binder, the “glycan array binding signal (z-score)” value [10] was 3.79, the “glycan array binding signal (z-score)” value [11] was -0.276 and the “glycan array binding signal (z-score)” value [12] was 4.07. For the same binder, the “glycan array binding signal (z-score)” value [13] was -0.258, the “glycan array binding signal (z-score)” value [14] was -0.3 and the “glycan array binding signal (z-score)” value [15] was 3.3. For the same binder, the “glycan array binding signal (z-score)” value [16] was -0.466, the “glycan array binding signal (z-score)” value [17] was -0.184 and the “glycan array binding signal (z-score)” value [18] was 0.211. For the same binder, the “glycan array binding signal (z-score)” value [19] was -0.235, the “glycan array binding signal (z-score)” value [20] was -0.097 and the “glycan array binding signal (z-score)” value [21] was -0.368. The “glycan array binding signal (z-score)” value [22] was -0.363, the “glycan array binding signal (z-score)” value [23] was -0.254 and the “glycan array binding signal (z-score)” value [24] was -0.327. For the same binder, the “glycan array binding signal (z-score)” value [25] was -0.305, the “glycan array binding signal (z-score)” value [26] was -0.328 and the “glycan array binding signal (z-score)” value [27] was 1.47. The “glycan array binding signal (z-score)” value [28] was -0.281, the “glycan array binding signal (z-score)” value [29] was 3.67 and the “glycan array binding signal (z-score)” value [30] was -0.232. For the same binder, the “glycan array binding signal (z-score)” value [31] was -0.178, the “glycan array binding signal (z-score)” value [32] was 3.51 and the “glycan array binding signal (z-score)” value [33] was 1.92. The “glycan array binding signal (z-score)” value [34] was -0.222, the “glycan array binding signal (z-score)” value [35] was -0.19 and the “glycan array binding signal (z-score)” value [36] was -0.48. For the same binder, the “glycan array binding signal (z-score)” value [37] was 4.41, the “glycan array binding signal (z-score)” value [38] was -0.017 and the “glycan array binding signal (z-score)” value [39] was -0.155. For the same binder, the “glycan array binding signal (z-score)” value [40] was -0.025, the “glycan array binding signal (z-score)” value [41] was -0.245 and the “glycan array binding signal (z-score)” value [42] was -0.132. The “glycan array binding signal (z-score)” value [43] was 12.3, the “glycan array binding signal (z-score)” value [44] was 3.39 and the “glycan array binding signal (z-score)” value [45] was 3.57. For the same binder, the “glycan array binding signal (z-score)” value [46] was 3.52, the “glycan array binding signal (z-score)” value [47] was -0.425 and the “glycan array binding signal (z-score)” value [48] was -0.398.
